Only some compounds are listed: those with a hit (about 2% of all), similar ones and a draw of the others.
ID4 binder: binders of human ID4 protein, primary screen, biochemical, small molecule microarray, single point. Flag-ID4 binding, fluorescence F/B. DNA-binding protein inhibitor ID-4 (Homo sapiens), P47928. actives 1.2% (n = 31,000). AID 624137, 2012. calls only; call rule not given here;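 also: a binder raises fluorescence above local background on the spot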
Target sequence (P47928 whole entry, looked up): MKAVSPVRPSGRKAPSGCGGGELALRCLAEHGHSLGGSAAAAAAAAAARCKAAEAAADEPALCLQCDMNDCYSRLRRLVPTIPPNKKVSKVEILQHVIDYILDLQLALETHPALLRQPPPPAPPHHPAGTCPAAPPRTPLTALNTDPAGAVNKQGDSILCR
mut p53 react: mutant p53 pathway re-activators, primary screen, cell-based, SW480, luciferase, single point, HTS; SW480 PUMA-promoter luciferase, p53 mutant reactivation; activation, % at 9.98 µM; actives 1.5% (n = 28,000); in the data active = activation above about 52%; inconclusive = no clear call, values can overlap the other calls
STK33 inh: STK33 kinase inhibitors, primary screen, biochemical, luminescence, ADP-Glo, MBP substrate; actives 0.44% (n = 27,000); inhibition, % at 12.5 µM; Serine/threonine-protein kinase 33 (Homo sapiens), Q9BYT3; in the data active = inhibition above about 20%; inconclusive = no clear call, values can overlap the other calls
Hits are given with their value; . = inactive; ? = inconclusive; / = no result shown; + = active, no number.

SMILES	ID4 binder	mut p53 react	STK33 inh
O=c1[nH]c(=S)c2c(n1N1CCOCC1)CCC2	+	.	/
CC(C)[C@H](N)C(=O)N[C@@H](Cc1c[nH]c2ccccc12)C(=O)O	/	.	.
Cc1cc(C)nc(SCC(=O)c2c(C)[nH]c3ccccc23)n1	.	.	.
O=C1c2ccccc2C(=O)N1C[C@@H]1CCCN(Cc2ccc(OCCO)cc2)C1	+	/	/
CCC(C)CC(C)/C=C\C1OC2=C(C(=O)OC2(C)O)C(O)C1O (configuration not stated)	/	/	.
CC1(C(=O)c2ccccc2)C2c3c(ccc4ccccc34)OC(=O)C21C(=O)c1ccco1 (configuration not stated)	.	.	.
C[C@@H]1CN([C@@H](C)CO)C(=O)c2cc(NC(=O)c3ccncc3)ccc2O[C@@H](C)CCCCO[C@H]1CN(C)C(=O)Nc1cccc2ccccc12	.	.	/
COc1ccc(N2C(=O)CC(SCC(=O)Nc3ccc(C)c(C)c3)C2=O)cc1 (configuration not stated)	.	.	.
Cc1ccccc1-c1nnc(SCC(=O)Nc2cccc(Br)c2)n1C	.	.	.
CNC[C@H]1Oc2ccc(NC(=O)c3ccncc3)cc2C(=O)N([C@@H](C)CO)C[C@@H]1C	/	/	.
OCCCn1c(-c2ccccc2)cn2c3ccccc3nc12	.	.	.
Cc1cc(=O)oc2cc(OC(C)C(=O)NCC3CCCO3)ccc12 (configuration not stated)	.	.	.
COc1cc([N+](=O)[O-])ccc1NC(=S)NCc1cn(-c2ccccc2)nc1-c1ccccc1	.	.	.
CCn1c(SCC(=O)Nc2ccc(C(=O)O)cc2)nnc1-c1ccc(C)cc1	.	.	.
CC(C)NC(=O)N(C)C[C@@H]1OCCCC[C@@H](C)Oc2ccc(NC(=O)Nc3ccc(C(F)(F)F)cc3)cc2C(=O)N([C@@H](C)CO)C[C@@H]1C	+	.	/
COc1ccc(C(=O)NCc2n[nH]c(=S)n2C)cc1OC	.	.	.
C[C@@H]1O[C@@H](O[C@@H]2[C@@H](O)[C@H](OCCc3ccc(O)c(O)c3)O[C@H](CO[C@@H]3OC[C@](O)(CO)[C@H]3O)[C@H]2OC(=O)/C=C/c2ccc(O)c(O)c2)[C@H](O[C@@H]2OC[C@H](O)[C@H](O)[C@H]2O)[C@H](O)[C@H]1O	/	.	.
O=C1CC(c2ccccc2)Oc2ccc(Cl)cc21 (configuration not stated)	/	/	.
OC(CNCc1ccccc1)Cn1c2ccccc2c2ccccc21 (configuration not stated)	.	.	.
O=C(O)CCCC(=O)Nc1ccc(Cl)c(Cl)c1	.	.	.
O=C(O)CCCCCCC(=O)Nc1ccc(C2CC(CSc3nc(-c4ccccc4)c(-c4ccccc4)o3)OC(c3ccccc3)O2)cc1 (configuration not stated)	+	/	/
COC(=O)CCCCCCC(=O)Nc1ccc(NC(=O)CCCC[P+](c2ccccc2)(c2ccccc2)c2ccccc2)cc1	+	/	/
O=C(COc1ccc(C(=O)Nc2cccc(C(F)(F)F)c2)cc1)Nc1ccccc1F	.	.	.
COc1ccc(C(=O)Nc2ccc(C(=O)NCc3ccco3)cc2)cc1	.	.	.
O=S(=O)(c1cccc2cnccc12)N1CCNCC1	.	.	/
SMILES	ID4 binder	mut p53 react	STK33 inh
CCn1c(SCC(=O)Nc2ccc(C(N)=O)cc2)nnc1-c1ccc(F)cc1	+	.	.
O=C(COc1ccccc1)NC(=S)Nc1cc(-c2nc3ccccc3o2)ccc1Cl	.	.	.
CNC[C@@H]1Oc2c(NC(=O)c3ccc(-c4nccs4)cc3)cccc2C(=O)N([C@H](C)CO)C[C@H]1C	+	.	/
CCc1ccc(N2NC(=O)C(=C(C)C)C2=O)cc1	/	/	.
COC(=O)c1c(C)cc2c(c(C)c1=O)OC1(C2)C(C)CCC2C(C)(C)OC(=O)C=CC21C (configuration not stated)	.	/	.
CC(C)C(NS(=O)(=O)c1ccc(F)c(Cl)c1)C(=O)O (configuration not stated)	.	.	.
COc1ccc(NC(=O)c2ccc3c(=O)n(Cc4ccco4)c(=S)[nH]c3c2)cc1OC	/	/	.
CC(C)c1ccc(NC(=O)CSc2nnc(N)s2)cc1	.	.	.
Nc1nc(CSc2ccccn2)nc(Nc2ccccc2)n1	.	88.9	.
C[C@@H]1CCCCO[C@H](CN(C)C(=O)Cc2ccccc2)[C@H](C)CN([C@@H](C)CO)C(=O)c2cc(NC(=O)c3ccncc3)ccc2O1	.	.	/
Cc1ccc(OCCSc2nc(C)cc(=O)[nH]2)c(I)c1	.	.	.
Cc1cccc(OCC(=O)Nc2cccc(-c3nnc(-c4ccccc4)o3)c2)c1C	.	68	.
COC(=O)Nc1nc2ccc(C(=O)c3cccs3)cc2[nH]1	.	/	22.1
O=C1c2ccccc2C2CC(c3cc(Cl)ccc3Cl)=NN12 (configuration not stated)	.	78.8	/
O=C(NCc1ccccn1)Nc1ccccc1Cl	.	142.8	.
CCc1cccc(C)c1NC(=O)CSc1nc2ccccc2c(=O)n1-c1cccc2ccccc12	.	.	.
COc1cccc(NC(=O)C(C)N(c2cc(C)cc(C)c2)S(C)(=O)=O)c1 (configuration not stated)	.	.	.
CN(C)CCCCCCNC(=O)[C@@H]1C[C@@H]2C(=O)N3CCC[C@H]3C(=O)N2[C@@H]1c1ccc(O)cc1	+	/	.
CC(NC(=O)/C=C/C(=O)O)C(=O)NC(C(=O)NC(Cc1c[nH]c2ccccc12)C(=O)O)C(C)c1c[nH]c2ccccc12 (configuration not stated)	.	/	149.5
Cn1c(NCCCN)nc2c1c(=O)n(Cc1ccccc1Cl)c(=O)n2C	+	.	.
O=c1[nH]c2ccccc2c(=O)n1CCCO	.	.	.
O=C(CCCC(=O)Nc1ccccc1)Nc1ccccc1	.	.	.
NCCCN(Cc1ccco1)C1CCCC1	.	.	.
Cc1ccc(S(=O)(=O)N[C@@H](Cc2ccccc2)C(=O)CCl)cc1	/	.	.
O=C(NCC[C@@H](CNC(=O)c1cccc(O)c1O)NC(=O)c1cccc(O)c1O)c1cccc(O)c1O	/	/	.
SMILES	ID4 binder	mut p53 react	STK33 inh
Cc1nn2c(CN(C(=O)CN3CCOCC3)c3ccccc3)nnc2c2ccccc12	+	.	.
COc1ccc(I)cc1C(Nc1cc(C)ccn1)c1ccc2cccnc2c1O (configuration not stated)	.	.	.
CN(Cc1ccccc1)CC1CC(c2ccccc2)OC(c2ccc(NC(=O)CCCCCCC(=O)O)cc2)O1 (configuration not stated)	+	/	/
O=C(CN1C(=O)C2C3CC(c4ccccc4)C(C3)C2C1=O)Nc1cccc([N+](=O)[O-])c1 (configuration not stated)	.	.	.
COC(=O)c1ccc(NC(=O)CSc2nnc(-c3ccc(NC(C)=O)cc3)n2C)cc1	+	.	.
Cc1cccc(Oc2coc3cc(OCC(=O)Nc4ccccc4C(F)(F)F)ccc3c2=O)c1	.	.	.
O=C(Nc1cccnc1)c1nc2ncccn2n1	.	.	/
CNC[C@H]1Oc2ccc(NS(=O)(=O)c3ccccc3)cc2CC(=O)N([C@@H](C)CO)C[C@@H]1C	.	.	.
CC1(C)Cc2nc3sc4c(=O)n(CC(=O)NCCc5ccccc5)cnc4c3cc2CO1	.	.	.
CC(=O)O[C@@H]1CC2C(C)(C)CCC[C@]2(CO)C2=C1C(=O)C(C(C)C)C(=O)C2=O (some centres not stated)	.	/	.
O=C(CCCN1C(=O)c2ccccc2C1=O)Nc1cccc(Cl)c1	.	.	.
O=C(NCc1nc2ccccc2[nH]1)c1ccccc1	.	94	.
Cc1ccc(NC(=O)CNC(=O)c2ccco2)cc1	.	58.8	.
CCOC(=O)c1c(NC(=O)COc2ccc(F)cc2)sc2c1CCCC2	.	.	.
COC(=O)CCCCCCC(=O)Nc1ccc(C=O)cc1	.	/	/
COC(=O)CCCCCCC(=O)Nc1ccc(C2OC(CN(C)Cc3ccccc3)CC(c3ccccc3)O2)cc1 (configuration not stated)	.	/	/
O=S(=O)(N[C@@H]1CCCN(Cc2ccc(OCCO)cc2)C1)c1ccc(Cl)cc1	+	/	.
O=C1c2ccccc2C(=O)N1C[C@@H]1CCCN(Cc2cccc(OCCO)c2)C1	.	/	.

High-throughput results: PubChem BioAssay, Broad Institute
